Test results taken from PubChem BioAssay (NCI).
About 83,000 compounds went through this panel and 20% of them were active in at least one assay; those are over-represented in the sample as a whole.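 Negative percent growth values reflect cell death: -40 means 40% of the cells present at the start died, and -100 means all died.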 A number with no mark means an inactive call. Active and inactive are the calls of the source. The calls were made as follows: active = growth percent below 10; inactive = the rest.

The compounds below were run on MDA-MB-468 breast (assay: NCI-60 one-dose screen, 48 h (100 = growth as untreated, 0 = no growth, -100 = all killed)). Conditions: 10 µM unless noted.
For `Nc1ncnc2c1c(-c1ccc(Oc3ccccc3)cc1)nn2C[C@H]1SSC[C@@H]1O`, the growth was -26.7% (active). `N#CC(C#N)N=Nc1cc(Cl)ccc1Cl` showed a growth of 120%. Work on `COc1cc2c(cc1OC)C(=O)C(Br)CC2` (stereo not given) yielded a growth of 24.7%. In the case of `NC(N)=Nc1ccc(Oc2cccc(Nc3ccc(Cl)cc3)c2)cn1`, the growth is reported as -27.9% (active). In the case of `Nc1ccccc1SC1CC(=O)N(c2cccc3ccccc23)C1=O` (stereo not given), the growth is reported as 87%. Compound `Cc1cc(O)c2c(c1)C1OC(=O)CCCCCN1C1=C2C(=O)c2cccc(OC3CC(O)C(O)C(C)O3)c2C1=O` (stereo not given) has a growth of 58.3%. `Cc1cc(C)cc(Nc2ccc([N+](=O)[O-])c(NCCN3CCOCC3)n2)c1` showed a growth of 20.8%. Work on `CC(=O)Oc1ccc(C)cc1C` yielded a growth of 112%. With `CCN(CC)c1ccc(C(O)C2=CC(=O)c3ccccc3C2=O)cc1` (stereo not given) the growth was -53% (active). For `CCOC(=O)c1c2c(n3ccc(NC(=O)CCN4CCCCC4)cc13)C(=O)c1ncccc1C2=O`, the growth was 83.1%. `CCOC(=O)c1sc(NC(=O)COc2cccc(/C=C3\Cc4ccc(Cl)cc4C3=O)c2)nc1C` was tested, and the growth was 118%. `CN1CCN(C(=O)[C@]2(C)CC[C@]3(C)CC[C@]4(C)C(=CC(=O)[C@@H]5[C@@]6(C)CCC(=O)NC(C)(C)[C@@H]6CC[C@]54C)[C@@H]3C2)CC1` gave a growth of 101%. With `CCN(CC)CCS(=O)(=O)CCNc1ccnc2cc(Cl)ccc12` the growth was -49.2% (active). With `COc1ccc(-c2nn(-c3cccc(Cl)c3)cc2-c2cc(-c3ccc(Br)cc3)nc(N)n2)cc1` the growth was 95%. In the case of `O=C1Nc2ccc(Cl)cc2/C1=N/c1nc(-c2ccc(Cl)cc2)cs1`, the growth is reported as -18% (active). Work on `CNC1=C([N+](=O)[O-])C(c2ccc(OC)cc2)C(C#N)=C(c2cccs2)O1` (stereo not given) yielded a growth of 117%. In the case of `CCN1C(=O)N(CC)C2C1N=C(SC)N2/N=C/C=C/c1ccccc1OC` (stereo not given), the growth is reported as 1.3% (active). With `Cc1cc(C)n(C(=O)CSc2nc3sc4c(c3c(=O)n2-c2ccccc2)CCCCC4)n1` the growth was 111%. `Cc1[nH]c(=O)[nH]c(=O)c1Br` was tested, and the growth was 107%. For `CC(C)(C)C1CCC(=NO)CC1` (stereo not given), the growth was 94%. In the case of `COc1cc2c(cc1I)-c1c(cc(OC)c(OC)c1OC)CC[C@@H]2NC(C)=O`, the growth is reported as -6.02% (active). `CCCCCCCC/C=C\CCCCCCCCOc1ccccc1CC(=O)NCC[N+](C)(C)C` showed a growth of 68.9%. `Cn1c(NCCc2ccc(O)c(O)c2)nc2c1c(=O)n(Cc1ccc(Cl)cc1)c(=O)n2C` gave a growth of 19.4%. For `CCOC(=O)C(=O)Cc1cccnn1`, the growth was 102%. With `CS(=O)(=O)N1CCc2c(-c3cnc(N)nc3)nc(N3CCOCC3)nc21` the growth was -27.9% (active). Work on `O=[N+]([O-])c1cccc(-c2nc(-c3ccc(Cl)cc3Cl)cn2-c2ccccc2)c1` yielded a growth of 22.2%. `NS(=O)(=O)c1ccc(CCn2c(SCC(=O)N/N=C/c3cccnc3)nc3ccccc3c2=O)cc1` was tested, and the growth was 92.9%. Work on `Cc1c(-c2noc(-c3ccc([N+](=O)[O-])cc3)n2)no[n+]1[O-]` yielded a growth of 104%. For `CCCCCCCCCCCCNC(=S)N/N=C/c1ccc(Cl)c(Cl)c1`, the growth was 104%. `CC(=O)N[C@H](C(=O)N[C@@H](CCCNC(=N)N)C(=O)N[C@@H](CCCCN)C(=O)N[C@@H](CCCNC(=N)N)C(=O)N[C@]1(C)CCC/C=C\CCC[C@@](C)(C(=O)N[C@@H](CC(C)C)C(=O)N[C@@H](CC(C)C)C(=O)N[C@@H](CCC(N)=O)C(=O)N[C@@H](CCC(=O)O)C(=O)N[C@@H](CCCNC(=N)N)C(=O)N[C@@H](CCC(=O)O)C(=O)N[C@@H](CC(C)C)C(=O)N[C@H](C(=O)N[C@@H](CCC(=O)O)C(N)=O)C(C)C)NC(=O)[C@H](CCCNC(=N)N)NC(=O)[C@H](CC(C)C)NC1=O)C(C)C` was tested, and the growth was 109%. `COC(=O)c1c2c(c(C)[n+]([O-])c1C)C(=O)C(NCc1cccc(Cl)c1)=CC2=O` was tested, and the growth was -26.3% (active). For `COC[C@]12CC[C@@H](C)[C@H](C)[C@H]1C1=CC[C@@H]3[C@@]4(C)CCCNC(C)(C)[C@@H]4CC[C@@]3(C)[C@]1(C)CC2`, the growth was -6.6% (active). Compound `COc1nc2c(c(=O)n1C)N=C1c3ccccc3C(=O)C1C(c1ccccc1)N2` (stereo not given) has a growth of 82.5%. Work on `O=C(CN1CCN(c2cc3c(cc2F)c(=O)c(C(=O)O)cn3C2CC2)CC1)N/N=C/c1ccco1` yielded a growth of 104%. `CN1C[C@@H](c2ccc(Cl)cc2)[C@]2(NC(=S)N(c3ccccc3)C2=O)[C@@]12C(=O)NC1C=CC(Br)=C[C@H]12` (stereo not given in full) showed a growth of 67.7%. For `COc1ccc(/C=C/C(=O)c2ccc(NC(=O)CSc3nnc(-c4ccc5nc(-c6ccc(Cl)cc6)[nH]c5c4)o3)cc2)cc1`, the growth was 110%. For `N=C(N)c1ccc(-c2ccc(-c3ccc(F)cc3)s2)s1`, the growth was -77% (active). For `Nc1cc2nc3ccccc3sc-2cc1=O`, the growth was 72.9%. With `O=C1C2=C(C(=O)c3c(O)ccc(O)c31)N(c1ccc(N3CCOCC3)nc1)Cc1ccccc1O2` the growth was -60.8% (active). Compound `CCOC(=O)c1c[nH]c2cc(OCC3CC3)c(OCC3CC3)cc2c1=O` has a growth of 107%.
